Source: PubChem BioAssay
A selection: hits, their analogues and other compounds. The true share with any hit is near 2.4%.
Nrf2 block – Nrf2 qHTS screen for inhibitors. A549 ARE-Fluc reporter, luciferase luminescence, 18-24 h. Potency, µM (top dose mostly 46 µM), hits mostly inhibitors. 2.1% of 360,000 active. AID 504444, 2011; further: nearly all actives have a fitted effect of over 60% in size
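Two sequential reads on A549 ARE_Fluc cells exposed to compound for 18-24 h: a CellTiter-Fluor fluorescence read for viability, then a luciferase luminescence read for Nrf2/ARE activity.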
Nrf2 activator – qHTS of Nrf2 Activators | AREc32 ARE-luciferase reporter (MCF7-derived line), luminescence, 24 h | Potency, µM (titrated, usually from 46.1 µM), most hits filed as activators | 0.31% of 410,000 active | AID 624171, 2012; further: nearly all actives have a fitted effect of over 65% in size
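Nrf2 activation is followed as ARE-luciferase induction in the AREc32 line after one day of compound treatment; luminescence is read with Steady-Glo.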
A549 tox – Nrf2 qHTS screen for inhibitors: counterscreen for cytotoxicity | A549 ARE-Fluc cells, CellTiter-Fluor viability, 18-24 h | Potency, µM (top dose mostly 46 µM), most hits filed as inhibitors | 0.16% of 390,000 active | AID 504648, 2011
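Cytotoxicity counterscreen: CellTiter-Fluor fluorescence was measured in A549 ARE_Fluc cells after 18-24 h of compound exposure in a concentration series. The subsequent BugLite luminescent read reports ARE-luciferase activity.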
PINK1 modulator – A Quantitative High throughput Screen to Identify Chemical Modulators of PINK1 Expression; PINK1 immunofluorescence, high-content cytometry, 24 h; Potency, µM (doses to about 76.6 µM), most hits filed as activators; 0.2% of 410,000 active; active means well fitted activation curve with a large enough effect; inconclusive means small, poorly fitted or top-dose-only effect; cell line not stated here; further: nearly all actives have a fitted effect of over 65% in size
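Measures PINK1 amount and localization on or inside mitochondria by immunofluorescence. Stable cells get compounds at 5 concentrations for 24 hours before fixation and staining; CCCP controls included.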
Epigenetic reg – Quantitative High-Throughput Screen for Regulators of Epigenetic Control | murine LDR cells, GFP reporter derepression, 30 h | Potency, µM (highest dose often 53.9 µM), most hits filed as activators | 0.2% of 280,000 active; further: nearly all actives have a fitted effect of over 60% in size
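Murine LDR cells bearing a silenced CMV-driven GFP reporter were exposed to compound for 30 h at 37 C. After PBS washes, GFP-positive cells (20-120 um objects) counted by laser-scanning microplate cytometry.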
Large screens that a line does not name were inactive. Unless noted, the call rests on the fitted dose curve; in most records, active means well fitted curve in the direction sought with a large enough effect; inconclusive means small, poorly fitted or top-dose-only effect, or another doubt; inactive means no such curve, though single readings can be large; an effect the other way counts as inactive or inconclusive.

COc1ccc(C(=O)NCc2nc(-c3cccc(NC(=O)c4ccc(C)s4)c3)oc2C)cc1	none (no result: Nrf2 block, Nrf2 activator, A549 tox, Epigenetic reg)
O=S1(=O)C=C(Sc2nc3cc(Cl)ccc3o2)c2ccccc21	Nrf2 block inconclusive, Nrf2 activator 8.9µM, A549 tox inconclusive
CCOC(=O)c1ccc(-n2cnc3c(c2=N)C(c2cccc(OC)c2)c2c(ccc4ccccc24)O3)cc1 (stereo unspecified)	none (no result: Nrf2 activator, PINK1 modulator, Epigenetic reg)
CC(=O)c1ccc(NC(=O)c2cc3c(=O)oc4ccc(C)cc4c3s2)cc1	none
c1ccc2c(c1)[nH]c1c(NCC3CCCO3)ncnc12 (stereo unspecified)	Nrf2 block 14.6µM
C=CCNc1ncnc2c1[nH]c1ccc(Cl)cc12	Nrf2 block 8.2µM, A549 tox inconclusive
COc1cc(C)c(NC(C)C(=O)c2c(C)[nH]c3ccccc23)cc1OC (stereo unspecified)	none (no result: Nrf2 block, Nrf2 activator, A549 tox, Epigenetic reg)
CCOc1ccccc1NC(=O)CSc1ccc(-c2sc(C)nc2C)nn1	Nrf2 block 21µM (no result: Epigenetic reg)
Cc1ccc(NC(=O)CSc2ncnc3ccccc23)cc1S(=O)(=O)N1CCCCC1	Nrf2 block 14.6µM, A549 tox inconclusive
Cc1cc(C)c(C#N)c(SCC(=O)c2ccccc2)n1	Nrf2 activator 2.8µM
COC(=O)C(C)NC(=O)N1CCN(c2nnc(C)c3c(C)n(-c4ccc(Cl)cc4)nc23)CC1 (stereo unspecified)	none
Cc1cc(C)n2ncc(C(=O)Nc3ccccc3)c2n1	none (no result: Nrf2 activator, PINK1 modulator, Epigenetic reg)
Cc1ncc(C(O)c2ccc(N(C)C)cc2)n1Cc1ccccc1 (stereo unspecified)	none (no result: Nrf2 block, A549 tox, Epigenetic reg)
Nc1ccc(N2CCCCC2)c(S(=O)(=O)Nc2ccccc2Cl)c1	none
O=C(N/N=C/c1cn(-c2cccs2)nc1-c1ccccc1)c1ccccc1O	Nrf2 block inconclusive, A549 tox inconclusive, PINK1 modulator 28.2µM
O=C(O)c1ccc(Nc2ncc([N+](=O)[O-])cc2[N+](=O)[O-])cc1	A549 tox 18.4µM
COC(=O)C1CCN(Cc2ccc3c(c2)CN(C(=O)c2cc(C4CC4)on2)CCO3)CC1	none (no result: Nrf2 block, Nrf2 activator, A549 tox, Epigenetic reg)
COc1ccc(C(=O)OC2CC3CC[C@H](C2)N3C(C)=O)cc1OC (stereo partly specified)	none (no result: Nrf2 block, Nrf2 activator, A549 tox, PINK1 modulator)
COc1ccc(/C=C/C(=O)Nc2cccc(S(=O)(=O)NC3=NCCCCC3)c2)cc1	none
O=C(NCc1cccs1)c1ccc(Cn2c(SCc3ccccc3)nc3cccnc32)cc1	Nrf2 block 25.9µM, A549 tox inconclusive
CCOc1ccc(CNC(=O)C2CCN(c3nnc(-n4c(C)ccc4C)s3)CC2)cc1	Nrf2 block 15µM
COc1ccc(C(c2nnnn2Cc2ccccc2)N2CCN(c3nc4ccccc4s3)CC2)cc1 (stereo unspecified)	none (no result: Nrf2 block)
CCCN1CNc2c(c(=O)[nH]c(=S)n2CCc2ccc(Cl)cc2)C1	none (no result: Nrf2 activator, Epigenetic reg)
CC(C)(C)NC(=S)NNC(=O)c1cccc(Br)c1	Epigenetic reg 18µM
Cc1ccc(CNC(=O)CSc2nc3n[nH]c(C)c3c(=N)n2-c2cccc(C)c2)cc1	Nrf2 block 14.6µM, A549 tox inconclusive
CCN(CC)S(=O)(=O)c1ccc(/C=C/C(=O)Nc2ccc(N3CCOCC3)cc2)cc1	Nrf2 block 16µM
N#Cc1cccn1-c1nccc(-c2cccs2)n1	Nrf2 block inconclusive, Nrf2 activator 4.47µM
Cc1nc2ccn(Cc3ccco3)c(=O)c2cc1C(=O)Nc1ccc(F)cc1	Nrf2 activator 12.6µM
Cn1c(CC(=O)NC(C)(C)CO)c(Sc2ccccc2)c2ccccc21	none
COc1ccc(CN2CCOc3ccc(CN4CCCCC4CO)cc3C2)c(OC)c1 (stereo unspecified)	none (no result: Nrf2 block, Nrf2 activator, A549 tox, Epigenetic reg)
Cc1cc2c(cc1S(=O)(=O)Nc1ccc(C(C)C)cc1)OCCN2C	Nrf2 block 13µM
CCCSCCCNC(=O)C1CCN(c2nn3cc(-c4ccc(F)cc4)nc3s2)CC1	none
O=C(COC(=O)c1cc([N+](=O)[O-])ccc1N1CCOCC1)c1ccc(Br)cc1	Nrf2 block 26µM, A549 tox inconclusive (no result: Epigenetic reg)
O=S(=O)(c1ccc2c(c1)OCCO2)N1CCN(S(=O)(=O)c2ccc(F)c(F)c2F)CC1	none (no result: Nrf2 activator, PINK1 modulator, Epigenetic reg)
CCOC(=O)C1CCCN(S(=O)(=O)c2ccc3c(c2)CCN3C(=O)CC)C1 (stereo unspecified)	Nrf2 block 9.2µM
CCN1C(=O)[C@@H]2[C@H]3C(=CC[C@H]2C1=O)C(=O)[C@H]1OC1[C@H]3O (stereo partly specified)	none (no result: Nrf2 block, Nrf2 activator, A549 tox, PINK1 modulator)
Cc1ccc(CN2CC(C(=O)Nc3ccc(C)c(S(=O)(=O)N4CCCCC4)c3)CC2=O)cc1 (stereo unspecified)	Nrf2 block 20.6µM, A549 tox inconclusive (no result: Epigenetic reg)
COc1ccc(/C=C/C(=O)Nc2ccc(N3CCOCC3)cc2)cc1	none
Cc1ccc(NC(=O)CCNS(=O)(=O)c2ccc3c(c2)CCC(=O)N3)cc1C	none (no result: Epigenetic reg)
COc1cc(NC(=O)CCn2cnc3ccccc3c2=O)cc(OC)c1	none (no result: Nrf2 block)
O=C(/C=C/c1ccc(Cl)cc1)Nc1ccc(CN2CCOCC2)cc1	Nrf2 block 21µM, A549 tox inconclusive
CCCn1c(=O)sc2cc(NC(=O)c3ccc(OC)c(Br)c3)ccc21	Nrf2 block 16.4µM
Cc1ccnc(NC(c2cc(C)ccc2O)c2ccc3cccnc3c2O)c1 (stereo unspecified)	Nrf2 block inconclusive
Cn1c2ccccc2c2nnc(SCC(N)=O)nc21	none (no result: Epigenetic reg)
O=c1c2[nH]c3cc(Br)sc3c2cnn1Cc1ccccc1F	none (no result: Nrf2 activator, PINK1 modulator, Epigenetic reg)
CN(C)C(=O)CSc1nnc(Cc2ccccc2)n1Cc1ccco1	none
Cc1c(Cl)cccc1NC(=O)CCC(=O)N/N=C/c1ccc[nH]1	Nrf2 block 18µM, A549 tox inconclusive, PINK1 modulator inconclusive
Cc1ccc(NC(=O)CSc2ccccc2)cc1S(=O)(=O)N1CCCCC1	Nrf2 block 23.1µM (no result: Epigenetic reg)
CN(C)C(=O)CCC(=O)NCC1Cc2cccc(-c3ccccc3C(F)(F)F)c2O1 (stereo unspecified)	none (no result: Nrf2 block, Nrf2 activator, A549 tox, Epigenetic reg)
COc1ccccc1/C=C/C(=O)c1c2c(c(C)[nH]c1=O)CCCC2	Nrf2 block 16.4µM, A549 tox inconclusive
O=C(NNC(=S)Nc1ccccc1)c1cccc(Br)c1	Nrf2 activator inconclusive
CCC(=O)Nc1c(S(=O)(=O)c2ccccc2)c2nc3ccccc3nc2n1C(C)c1ccccc1 (stereo unspecified)	Nrf2 block 18µM, PINK1 modulator inconclusive
COCCN(Cc1cc2cc3c(cc2nc1Cl)OCO3)C(=O)Nc1ccc(F)cc1	Nrf2 block 13µM (no result: PINK1 modulator)
Cc1cccc(Cc2c(C)nc3c(C(=O)NCc4ccco4)cnn3c2C)c1	Nrf2 block 23µM, A549 tox inconclusive
O=C(c1ccc2c(c1)OCO2)N1CCOc2ccc(CN3CCC(Oc4cccnc4)CC3)cc2C1	none (no result: Nrf2 block, Nrf2 activator, A549 tox, Epigenetic reg)
COc1ccc(CCNC(=O)c2ccc(Cn3c(=O)c4cccn4c4cccnc43)cc2)cc1OC	none
O=C(Nc1ccccc1C(=O)Nc1nnc(C(F)(F)F)s1)c1ccccc1	Nrf2 block inconclusive, A549 tox 13µM, PINK1 modulator inconclusive
